Results published in PubChem BioAssay (NCATS).
Values joined by “and” are separate entries in the source; they are usually repeats but may differ in a detail not shown here. Equal entries are not always repeated. Inconclusive results are not listed. Active and inactive are the calls of the source. Unless noted, the call rests on the fitted dose curve; in most records, active means well fitted curve in the direction sought with a large enough effect; inconclusive means small, poorly fitted or top-dose-only effect, or another doubt; inactive means no such curve, though single readings can be large; an effect the other way counts as inactive or inconclusive.

How the values were obtained:
[1] = Cell Viability - BJ (AID 421; calls by dose curve;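 further: potency means the concentration at half of the fitted maximal effect; cells exposed to compound for 40 hours at 37 °C before readout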); conditions: BJ fibroblast viability, qHTS
Outline: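 Cytotoxicity in human BJ foreskin fibroblasts is scored as loss of cellular ATP after a 40-hour exposure, measured by luciferase luminescence. Controls are DMSO and 100 uM tamoxifen.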

[2] = Cell Viability - HepG2 (AID 433; calls by dose curve;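 further: potency means the concentration at half of the fitted maximal effect; potency for ATP loss meaning cytotoxicity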); conditions: qHTS
Outline: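 Cytotoxicity is scored as loss of intracellular ATP in HepG2 cells exposed to compounds for 40 h. Concentration-response curves, normalized to DMSO and 100 uM tamoxifen, give AC50 values.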

[3] = Cell Viability - MRC5 (AID 434; calls by dose curve;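 further: potency means the concentration at half of the fitted maximal effect; cells exposed to compound for 40 hours at 37 °C; potency reflects cytotoxicity seen as loss of intracellular ATP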); conditions: MRC5 lung fibroblast viability, qHTS
Outline: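 ATP luminescence read-out (CellTiter-Glo, 20 min RT) after 40 hr, 37 °C compound exposure of 1500 MRC5 cells/well. Data normalized to DMSO (basal) and 100 uM tamoxifen (100% inhibition); AC50 from standard Hill equation.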

[4] = Cell Viability - SK-N-SH (AID 435; calls by dose curve;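 further: potency means the concentration at half of the fitted maximal effect; compound exposure lasted 40 h at 37 °C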); conditions: SK-N-SH neuroblastoma cell viability qHTS
Outline: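 Cells seeded at 1500 per well and incubated 5 hr at 37 °C. Compound added, then 40 hr at 37 °C. CellTiter-Glo added, 20 min at room temperature, luminescence read.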

[5] = target: Mitogen-activated protein kinase 10 (Mus musculus) (UniProt Q61831); assay: JNK3 AlphaScreen Assay (AID 530; active means well fitted curve in either direction with a large enough effect, not every such curve was filed as active;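 further: kinase came from lysate of stimulated human HepG2 cells; signal reports phosphorylation of biotinylated GST-cJun 1-79 at Ser73 with 10 µM ATP; on the % scale 0 is the no-effect control and ±100 the full control effect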); conditions: JNK3 lysate, c-Jun phosphorylation; series mostly up to 57.1 µM
Outline: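 HepG2 lysate (IL-1b/TNFa pre-activated) + biotin-GST-cJun 1-79 + anti-pSer73 cJun; cpd titration, 15 min RT; ATP 10 uM start; Tris pH 7.6, MgCl2, DTT, vanadate; beads in EDTA buffer; AlphaScreen.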

[6] = Cell Viability - N2a (AID 540); conditions: N2a mouse neuroblastoma cell viability; at 92.2 µM (top of the series);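 further: cells exposed to compound for 40 h at 37 °C; plate controls were DMSO alone for no effect and tamoxifen control for full effect; nearly all actives have a fitted effect of over 45% in size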
Outline: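 In this qHTS cytotoxicity screen, ATP-dependent luciferase luminescence reports viable N2a cells after a 40 hr compound exposure in complete culture medium. Potencies are AC50 values from standard Hill equation fits.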

[7] = Cell Viability - HUV-EC-C (AID 542); conditions: HUV-EC-C endothelial cell viability, qHTS; series mostly up to 92.2 µM; further: on the % scale 0 is the no-effect control and ±100 the full control effect; nearly all actives have a fitted effect of over 35% in size
Outline: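 Concentration-dependent ATP loss in HUV-EC-C cells is the measure. Exposure lasts 40 hr at 37 °C; luminescence follows CellTiter-Glo addition, and Hill fits give AC50.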

[8] = Cell Viability - SH-SY5Y (AID 544); conditions: SH-SY5Y neuroblastoma cell viability; viability change, negative = cytotoxic: at 92.2 µM (top of the series); further: nearly all actives have a fitted effect of over 55% in size
Outline: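 Quantitative HTS in SH-SY5Y neuroblastoma cells, 40 hr treatment at 37 °C, ATP content by luciferase luminescence; AC50 from Hill fits.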

[9] = Cell Viability - Renal Proximal Tubule (AID 545); conditions: renal proximal tubule cells viability; at 91.7 µM (top of the series), primary cells of rat origin unless noted; further: nearly all actives have a fitted effect of over 40% in size
Outline: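 Cytotoxicity is scored as a concentration-dependent drop in cellular ATP in primary rat renal proximal tubule cells exposed for 40 hr. AC50 derives from Hill modelling.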

[10] = Cell Viability - Mesenchymal (AID 546); conditions: mesenchymal cells viability, qHTS; series mostly up to 91.7 µM;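 further: cells exposed to compound for 40 hours before reading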
Outline: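 Human renal mesenchymal cells (glomerulus-derived), 1000 cells/well, 5 hr 37 °C pre-incubation; compound 40 hr, 37 °C; CellTiter-Glo, 20 min RT; luminescence; AC50 via Hill equation.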

[11] = Cellular Toxicity (caspase-3) Jurkat (AID 655); conditions: Jurkat caspase-3 activation, luminescence, DMSO = 0%, tamoxifen = 100%; at 92.2 µM (top of the series);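 further: cells exposed to compound for 16 h at 37 °C before reading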
Outline: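 Caspase 3/7 activation is scored as increased luminescence in Jurkat cells cultured with compound for 16 hours in complete medium. AC50 values come from Hill fits of qHTS concentration-response data normalized to DMSO and 100 uM tamoxifen controls.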

[12] = Cellular Toxicity (caspase-3) SHSY5Y (AID 657); conditions: SH-SY5Y caspase-3 activation, DMSO zero, 10 µM staurosporine = 100%; series mostly up to 91.7 µM
Outline: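 Cells plated and incubated 5 h at 37 °C, dosed over a concentration range, incubated 16 h, then given Caspase-Glo 3/7 reagent for 1 h at room temperature before luminescence reading. Staurosporine (10 uM) defined full stimulation.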

[13] = Cellular Toxicity (caspase-3) BJ (AID 658); conditions: BJ fibroblasts, luminescence, normalized: DMSO 0%, staurosporine 100%; series mostly up to 91.7 µM
Outline: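 qHTS, BJ fibroblasts, 1000 cells/well; 5 hr preincubation, 16 hr compound, 37 °C; Caspase-Glo 3/7 reagent, 1 hr RT; luminescence. DMSO = 0%, 10 uM staurosporine = 100%. Hill-equation AC50.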

[14] = Cellular Toxicity (caspase-3) MRC-5 (AID 659); conditions: MRC-5 cells, luminescence, normalized: DMSO 0%, 10 µM staurosporine 100%; series mostly up to 91.7 µM
Outline: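 MRC-5 fibroblasts, 1500/well; 16 h cpd, 37 °C; Caspase-Glo 3/7, 1 h RT; lumi read. Norm: DMSO = 0%, 10 uM staurosporine = 100%. Hill-fit AC50 from qHTS conc-response.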

[15] = Cellular Toxicity (caspase-3) Mesangial (AID 660); conditions: mesangial cells, normalized: DMSO 0%, 100 µM tamoxifen 100%; series mostly up to 91.7 µM;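 further: combined caspase 3 and 7 activity read by Caspase-Glo luminescence; cells exposed to compound for 16 h before the caspase read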
Outline: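 AC50 values come from Hill-equation fits of caspase 3/7 activation, measured as Caspase-Glo luminescence in human glomerular mesangial cells exposed to compound for 16 h at 37 °C; 100% set by 100 uM tamoxifen.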

[16] = Cellular Toxicity (caspase-3) SK-N-SH (AID 661); conditions: SK-N-SH caspase-3 activation, qHTS, DMSO as zero, staurosporine as full; series mostly up to 91.7 µM
Outline: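 Apoptosis readout in SK-N-SH neuroblastoma: Caspase-Glo 3/7 luminescence following 16 hr treatment in complete culture medium. Normalization used DMSO and 10 uM staurosporine controls.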

[17] = Cellular Toxicity (caspase-3) Renal Proximal Tubule (AID 667); conditions: renal proximal tubule cells; at 91.7 µM (top of the series), primary cells freshly taken from rat, solvent-only wells 0%, staurosporine 100% unless noted;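 further: cells exposed to compound for 16 hours at 37 °C before detection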
Outline: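 In qHTS format, rat primary proximal tubule cells seeded at 1000 per well are exposed to compounds for 16 hours at 37 °C. An increase in Caspase-Glo 3/7 luminescence indicates caspase activation.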

[18] = qHTS Assay for Identification of Small Molecule Inducers of Hypoxia Response (AID 2120; active means well fitted curve in the direction sought with a large enough effect in the signal ratio, with a control signal flat, not every such curve was filed as active; the % refers to the signal ratio; further: 0% is about no effect); conditions: hypoxia response reporter cells, beta-lactamase ratio readout; series mostly up to 104 µM
Outline: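 HRE-bla ME-180, 2500 cells/well, 0.5% dialyzed FBS medium; cpd titration, 17 h 37 degrees C; CCF4 2.5 h RT; Ex 405, Em 460/530 ratio -> %Activity, AC50.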

[19] = qHTS assay for small molecule disruptors of the mitochondrial membrane potential - 5 hr assay (AID 651755; calls by dose curve; further: on the % scale 0 is the no-effect control and ±100 the full control effect; nearly all actives have a fitted effect of over 40% in size); conditions: JC-1-type ratio dye; series mostly up to 92.2 µM
Outline: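 Read-out: ratiometric Mito-MPS fluorescence, green monomer (ex 490/em 535) vs red mitochondrial aggregate (ex 540/em 590). HepG2 cells treated 5 hr at 37C before 30 min dye loading.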

[20] = target: Peroxisome proliferator-activated receptor alpha (Homo sapiens) (UniProt Q07869); assay: qHTS assay for small molecule agonists of the peroxisome proliferator-activated receptor alpha (PPARalpha) signaling pathway (AID 651778); conditions: PathHunter PPARalpha complementation, chemiluminescence, 6 h; stronger effect = higher value; further: % of control where 0% means no effect
Outline: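 Enzyme-fragment complementation assay in which ligand-bound PPARalpha translocates and forms an active enzyme that generates chemiluminescence. Cells were plated overnight, exposed to compound for 6 hr at 37 C, and then given detection reagent for 60 min at room temperature.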

Peroxisome proliferator-activated receptor alpha (Homo sapiens), sequence (Q07869 whole entry, looked up, the tested form may be a part): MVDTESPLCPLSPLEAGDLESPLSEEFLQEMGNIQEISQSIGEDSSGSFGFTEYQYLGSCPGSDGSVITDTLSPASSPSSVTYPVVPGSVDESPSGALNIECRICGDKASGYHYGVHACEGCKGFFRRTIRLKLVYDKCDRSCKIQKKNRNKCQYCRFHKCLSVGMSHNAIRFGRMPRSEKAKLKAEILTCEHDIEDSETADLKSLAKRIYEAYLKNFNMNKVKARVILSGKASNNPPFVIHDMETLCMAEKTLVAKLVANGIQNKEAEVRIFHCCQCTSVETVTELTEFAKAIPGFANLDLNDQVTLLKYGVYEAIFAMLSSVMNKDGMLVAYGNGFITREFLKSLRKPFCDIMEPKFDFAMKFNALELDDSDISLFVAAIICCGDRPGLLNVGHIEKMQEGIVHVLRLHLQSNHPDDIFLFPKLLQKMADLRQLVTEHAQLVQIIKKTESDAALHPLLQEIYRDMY

O=[N+]([O-])c1cccc2ccccc12
inactive: Potency [1] > 92 µM | Potency [2] > 92 µM | Potency [3] > 92 µM | Potency [4] > 92 µM | outcome [5] | activity change, negative = cytotoxicity [6] 2.46% | Potency [7] | Potency [8] | activity change, negative = cytotoxicity [9] -0.153% | outcome [10] | caspase-3 activation [11] -1.75% | outcome [12] | outcome [13] | outcome [14] | outcome [15] | outcome [16] | caspase-3 activation [17] -1.57% | outcome [18] | Potency [19] | max response [20] -0.448% and 0.96%

O=C(Oc1ccccc1)N1CCC[C@@]2(CCN(Cc3ccccc3)C2)C1
inactive: outcome [5]

COc1ccc(C=O)cc1OC
inactive: Potency [1] > 92 µM | Potency [2] > 92 µM | Potency [3] > 92 µM | Potency [4] > 92 µM | outcome [5] | activity change, negative = cytotoxicity [6] -19.3% | Potency [7] | Potency [8] | activity change, negative = cytotoxicity [9] -7.47% | outcome [10] | caspase-3 activation [11] 1.2% | outcome [12] | outcome [13] | outcome [14] | outcome [15] | outcome [16] | caspase-3 activation [17] -4.32% | outcome [18] | Potency [19] | max response [20] 0.927% and -2.24%

CCOP(=S)(OCC)SCSC(C)(C)C
inactive: Potency [1] > 92 µM | Potency [2] > 92 µM | Potency [3] > 92 µM | Potency [4] > 92 µM | outcome [5] | activity change, negative = cytotoxicity [6] -4.96% | Potency [7] | Potency [8] | activity change, negative = cytotoxicity [9] 1.14% | outcome [10] | caspase-3 activation [11] -0.764% | outcome [12] | outcome [13] | outcome [14] | outcome [15] | outcome [16] | caspase-3 activation [17] -0.898% | outcome [18] | Potency [19] | max response [20] -1.59% and -3.9%

ClC(Cl)(Cl)c1ccccc1
inactive: Potency [1] > 92 µM | Potency [2] > 92 µM | Potency [3] > 92 µM | Potency [4] > 92 µM | activity change, negative = cytotoxicity [6] 2.93% and 2.42% | Potency [7] | Potency [8] | activity change, negative = cytotoxicity [9] -4.93% and -2.74% | outcome [10] | caspase-3 activation [11] 18.2% and -0.502% | outcome [12] | outcome [13] | outcome [14] | outcome [15] | outcome [16] | caspase-3 activation [17] -4.62% and -2.75% | outcome [18] | Potency [19] | max response [20] -2.9% and -5.05%

Clc1nc(Cl)nc(Nc2ccccc2Cl)n1
inactive: Potency [1] > 92 µM | Potency [2] > 92 µM | Potency [3] > 92 µM | Potency [4] > 92 µM | outcome [5] | activity change, negative = cytotoxicity [6] 9.08% | Potency [7] | Potency [8] | activity change, negative = cytotoxicity [9] -4.26% | outcome [10] | caspase-3 activation [11] 0.489% | outcome [12] | outcome [13] | outcome [14] | outcome [15] | outcome [16] | caspase-3 activation [17] -3.95% | outcome [18] | Potency [19] | max response [20] 1.31% and 8.11%

O=C(c1ccco1)N1CCC2(CC1)CN(Cc1ccncc1)C2
inactive: outcome [5]

CC(C)CN1CCCC2(CCN(C(=O)Oc3ccccc3)CC2)C1
inactive: outcome [5]

CCCCOCCOP(=O)(OCCOCCCC)OCCOCCCC
inactive: Potency [1] > 92 µM | Potency [2] > 92 µM | Potency [3] > 92 µM | Potency [4] > 92 µM | outcome [5] | activity change, negative = cytotoxicity [6] -1.66% | Potency [7] | Potency [8] | activity change, negative = cytotoxicity [9] 5.24% [at 91.7 µM] | outcome [10] | caspase-3 activation [11] 1.12% | outcome [12] | outcome [13] | outcome [14] | outcome [15] | outcome [16] | caspase-3 activation [17] -4.16% [at 91.7 µM] | outcome [18] | Potency [19] | max response [20] 5.47% and -1.69%

ClC(Cl)=C(Cl)Cl
inactive: Potency [1] > 92 µM | Potency [2] > 92 µM | Potency [3] > 92 µM | Potency [4] > 92 µM | activity change, negative = cytotoxicity [6] -8.38% and -0.61% | Potency [7] | Potency [8] | activity change, negative = cytotoxicity [9] -15.6% and -5.24% | outcome [10] | caspase-3 activation [11] -0.349% and -0.592% | outcome [12] | outcome [13] | outcome [14] | outcome [15] | outcome [16] | caspase-3 activation [17] 1.99% and -8.12% | outcome [18] | Potency [19] | max response [20] -0.144% and -2.45%

CC(=O)[O-].CC(=O)[O-].O.O.O.[Pb+2]
inactive: Potency [1] > 92 µM | Potency [2] > 92 µM | Potency [3] > 92 µM | Potency [4] > 92 µM | outcome [5] | activity change, negative = cytotoxicity [6] 13.3% and 9.03% | Potency [7] | Potency [8] | activity change, negative = cytotoxicity [9] -5.61% and -0.959% | outcome [10] | caspase-3 activation [11] 1.15% and 0.852% | outcome [12] | outcome [13] | outcome [14] | outcome [15] | outcome [16] | caspase-3 activation [17] -9.48% and -1.66% | outcome [18] | Potency [19] | max response [20] -4.64% and -4.52%

O=C(Nc1ccccc1)N1CCC2(CC1)CCN(C(=O)Oc1ccccc1)CC2
inactive: outcome [5]
